# In PubChem BioAssay (EPA / NIEHS):
# Inconclusive results are not listed. Calls of active or inactive are those of the source. Rule for the calls: active = hit-call score of the fitted dose curve at least 0.9, where 1 is the maximum; inconclusive = response in the unintended direction; inactive = score below 0.9.
# Read-out: glucuronosyltransferase (UGT1A1), UGT1A1 (gene 54658)
# Experiment: CLD_UGT1A1_24hr: CellzDirect (CLD) Gene Expression Assay for glucuronosyltransferase (UGT1A1) at 24 hours (AID 2283696)
# Protocol: CLD_24hr is a cell-based, multiplexed-readout assay that uses hepatocyte, a human liver primary cell, with measurements taken at 24 hours after chemical dosing in a 96-well plate.CLD_UGT1A1_24hr is one of 16 assay component(s) measured or calculated from the CLD_24hr assay. It is designed to make measurements of mRNA induction, a form of inducible reporter, as detected with chemiluminescence signals by Quantitative Nuclease Protection Assay (qNPA) technology.Data from the assay component CLD_UGT1A1_24hr was analyzed at the endpoint, CLD_UGT1A1_24hr, in the positive analysis fitting direction relative to DMSO as the negative control and baseline of activity. Using a type of inducible reporter, gain-of-signal activity can be used to understand changes in the reporter gene as they relate to the gene UGT1A1. Furthermore, this assay endpoint can be referred to as a primary readout. To generalize the intended target to other relatable targets, this assay endpoint is annotated to the transferase intended target family, where subfamily is glucuronosyltransferase.
# Human hepatocyte cultures were treated daily for two consecutive days with fresh dosing solutions containing appropriate concentrations of the 320 ToxCast chemicals (chemical identities were blinded to CellzDirect and other ToxCast collaborators), vehicle control (0.2% DMSO), and positive control inducers as summarized in Table 1. Due to the large number of treatment groups and chemicals examined, the ToxCast chemicals were divided into two groups (spanning two independent cultures of hepatocytes from separate donor preparations (Hu778: ToxCast plates 1 and 2; Hu776: ToxCast plates 3 and 4). Each preparation of human hepatocyte cultures was treated with respective vehicle control, medium only control, set of six positive controls/reference chemicals for the five hepatic receptor pathways, and a subset of eight of the ToxCast chemicals (indoxacarb, pyrithiobac-sodium, norflurazon, cyhalofop-butyl, methomyl, thiram, acetochlor, and propiconazole). These replicate data, coupled with internal replicates designed within the blinded ToxCast chemical library, provided additional data to evaluate interindividual differences between hepatocyte preparations and their potential impact on chemical profiles.Cell morphology and integrity were evaluated using phase-contrast microscopy as an indicator of hepatocyte cell health (Tyson & Green, 1987). Cultures for each treatment group (i.e., media, vehicle [0.2% DMSO], positive control inducers [multiple concentrations], and the ToxCast chemicals [multiple concentrations]) were observed and cell morphology was assessed relative to vehicle control cultures at each harvest time point (0, 6, 24, or 48 h). […] Images were evaluated at the conclusion of the study to assess changes in cell integrity and account for the effects of chemical exposure on uncharacteristic changes in concentration-dependent gene expression profiles. The results from these determinations of apparent cytotoxicity were annotated (yes/no) alongside the corresponding qNPA data for reference.At the conclusion of each treatment period, hepatocyte cultures (96-well) were washed with 1 volume of HBSS, lysed by addition of 25 ul ArrayPlate lysis buffer (HTG, Tucson, AZ), and 70 ul/well of Denaturation Oil, denatured by incubation at 95C for 10 min, and frozen at approximately -70C until analysis by nuclease protection assay (qNPA) (Roberts et al., 2007). For qNPA analysis, cell lysates were thawed at 50C for approximately 30 min, qNPA probes were added, and samples were incubated at 95C for 10 min to begin the detection process by denaturing the target RNA, dissociating the duplexes and secondary structure hybridization. At the conclusion of the hybridization period, S1 nuclease reagent was added to each sample to digest all nonprotected nucleotides at 50C for 60-90 min. […]
SMILES,outcome,AC50
COC(=O)NS(=O)(=O)c1ccc(N)cc1,inactive,–
C=CCOC(=O)C(C)(C)OC(=O)c1cc(-n2c(=O)cc(C(F)(F)F)n(C)c2=O)ccc1Cl,inactive,–
Cc1cnc(C2=NC(C)(C(C)C)C(=O)N2)c(C(=O)O)c1 (stereo not given),inactive,–
CCOC(=O)C(C)OC(=O)c1cc(Oc2ccc(C(F)(F)F)cc2Cl)ccc1[N+](=O)[O-] (stereo not given),–,2460 nM (active)
CCOP(=S)(OCC)Oc1nc(Cl)n(C(C)C)n1,–,652 nM (active)
CN=C=S,inactive,–
CCNP(=S)(OC)O/C(C)=C/C(=O)OC(C)C (stereo not given),–,1700 nM (active)
N#CN=C1SCCN1Cc1ccc(Cl)nc1,inactive,–
CCCCC(O)(Cn1cncn1)c1ccc(Cl)cc1Cl (stereo not given),inactive,–
CC(C)N1C(=O)c2ccccc2NS1(=O)=O,inactive,–
CC(C)C1(C)N=C(c2ncccc2C(=O)O)NC1=O (stereo not given),inactive,–
O=C(O)c1c(Cl)ccc2cc(Cl)cnc12,inactive,–
CC(C)=CC1C(C(=O)OCc2coc(Cc3ccccc3)c2)C1(C)C (stereo not given),inactive,–
Nc1c(Cl)c(F)nc(OCC(=O)O)c1Cl,inactive,–
CNC(=O)N(C)c1nnc(C(C)(C)C)s1,inactive,–
CC1(C)CCC(=Cc2ccc(Cl)cc2)C1(O)Cn1cncn1 (stereo not given),inactive,–
COCC(=O)N(c1c(C)cccc1C)C(C)C(=O)OC (stereo not given),inactive,–
CCOc1nc(C(Cl)(Cl)Cl)ns1,inactive,–
COc1ccc(-c2ccccc2)cc1NNC(=O)OC(C)C,inactive,–
CC(C)(C)C(=O)C(Oc1ccc(Cl)cc1)n1cncn1 (stereo not given),inactive,–

SMILES,outcome,AC50
CCCN(CC)CC1COC2(CCC(C(C)(C)C)CC2)O1 (stereo not given),inactive,–
CSC(=O)c1c(C(F)F)nc(C(F)(F)F)c(C(=O)SC)c1CC(C)C,inactive,–
N#Cc1c(Cl)cccc1Cl,inactive,–
CC(C)Nc1nc(Cl)nc(NC(C)C)n1,–,4110 nM (active)
CCCCOCN(C(=O)CCl)c1c(CC)cccc1CC,inactive,–
O=c1n(Cl)c(=O)n(Cl)c(=O)n1Cl,inactive,–
CC1(C)C(C=C(Cl)Cl)C1C(=O)OC(C#N)c1cccc(Oc2ccccc2)c1 (stereo not given),–,6010 nM (active)
CC1(C)CON(Cc2ccccc2Cl)C1=O,inactive,–
COCc1cnc(C2=NC(C)(C(C)C)C(=O)N2)c(C(=O)O)c1 (stereo not given),inactive,–
O=P(O)(O)CCCl,inactive,–
CCSC(=O)N1CCCCCC1,inactive,–
Nc1c(Cl)c(Cl)nc(C(=O)O)c1Cl,inactive,–
CC(C)Oc1cccc(NC(=O)c2ccccc2C(F)(F)F)c1,inactive,–
Nc1cnn(-c2ccccc2)c(=O)c1Cl,inactive,–
CCCC(=NOCC)C1=C(O)CC(CC(C)SCC)CC1=O (stereo not given),inactive,–
CCOP(=O)(OCC)Oc1nc(Cl)c(Cl)cc1Cl,inactive,–
Clc1cccc(C(Cl)(Cl)Cl)n1,inactive,–
COc1cc(Cl)c(OC)cc1Cl,inactive,–
Cc1cc(C)nc(Nc2ccccc2)n1,inactive,–
COCC(C)N(C(=O)CCl)c1c(C)csc1C (stereo not given),inactive,–
